From PubChem BioAssay
Most compounds without a hit are left out; they make up all but 7.7% or so of the library.
Sm TGR block = qHTS Assay for the Inhibitors of Schistosoma Mansoni Peroxiredoxins; Schistosoma mansoni thioredoxin glutathione reductase (TGR), Q962Y6; purified TGR, DTNB reduction, TNB absorbance 405 nm; Potency, µM (top dose mostly 114 µM), for the others: top-dose activity change, negative = inhibition, most hits filed as inhibitors; 360,000 tested, 3% active; note: potency is the fitted concentration of half-maximal effect; nearly all actives have a fitted effect of over 60% in size
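First, TGR (20 nM dispensed) and NADPH were mixed with compound. Second, a 15 min room-temperature incubation followed. Third, further NADPH and then DTNB were added to start the reaction. Finally, TNB absorbance was monitored kinetically.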
FMDV inh = High Throughput Screening for Foot and Mouth Disease Virus Antivirals; FMDV antiviral cell-based qHTS; Potency, µM (series often up to 57.9 µM), inactives show at the highest dose activity change, negative = inhibition, hits mostly inhibitors; 410,000 tested, 1.2% active; calls by dose curve; tested in HEK293T cells; note: read-out not given here; potency is the fitted concentration of half-maximal effect; nearly all actives have a fitted effect of over 45% in size
HCMV antiviral = qHTS Assay for inhibitors of the human cytomegalovirus (HCMV). AID 1259415, 2018. 410,000 tested, 4.5% active. activity change, negative = inhibition, % at 57.5 µM. HFF cells, HCMV-luciferase reporter, 72 h; stronger effect = lower value; in the data active = activity change below about -60%; inconclusive = no clear call, values can overlap the other calls; inactive = above about -39%
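Screen run at 2 compound doses on HFFs infected with reporter HCMV, MOI 1 PFU/cell. Luciferase activity from cell lysates at 72 h post infection gave inhibition relative to buffer-only and Salinomycin wells.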
RE007 growth inh = qHTS Assay for Inhibitors of the HIV-1 protein Vpr; S. pombe RE007 Vpr strain, BacTiter-Glo ATP luminescence, 24 h; Potency, µM (highest dose often 92.2 µM), without a hit: top-dose activity change, negative = less growth, actives largely listed as inhibitors; 360,000 tested, 0.21% active; active = well fitted falling curve with a large enough effect; inconclusive = small, poorly fitted or top-dose-only effect; inactive = no such curve, though single readings can be large or run the other way; note: potency is the fitted concentration of half-maximal effect; nearly all actives have a fitted effect of over 50% in size
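Fission yeast RE007 carrying one integrated HIV-1 vpr copy, seeded at OD 0.01 in PMG+AL medium with 23 nL pinned compound. Grown 24 h at 30 degrees; viability read by BacTiter-Glo luminescence after 5 min.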
Tb PYK inh = qHTS of Trypanosoma Brucei Inhibitors; pyruvate kinase (Trypanosoma brucei), Q57TT1; TbPYK enzyme, Kinase-Glo Plus ATP luminescence, 45 min; Potency, µM (series often up to 76.8 µM), without a hit: top-dose activity, negative = inhibition, usual class: inhibitors; 410,000 tested, 0.12% active; note: potency is the fitted concentration of half-maximal effect; nearly all actives have a fitted effect of over 50% in size
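TbPYK + substrate in 50 mM TEA pH 7.2, 100 mM KCl, 10 mM MgCl2, 0.05% BSA, 0.01% Tween-20; cpd pinned; ADP 130 uM final; 45 min RT; Kinase-Glo Plus 10 min; luminescence endpoint.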
FBPA Giardia inh = qHTS Assay for Inhibitors of Fructose-1,6-bisphosphate Aldolase from Giardia Lamblia; A8B2U2; purified Giardia FBPA; Potency, µM (doses to about 59.6 µM), for the others: at the top dose activity, negative = inhibition, most hits filed as inhibitors; 290,000 tested, 0.71% active; AID 2451, 2010; note: potency is the fitted concentration of half-maximal effect; nearly all actives have a fitted effect of over 55% in size
Target sequence (A8B2U2 whole entry, looked up): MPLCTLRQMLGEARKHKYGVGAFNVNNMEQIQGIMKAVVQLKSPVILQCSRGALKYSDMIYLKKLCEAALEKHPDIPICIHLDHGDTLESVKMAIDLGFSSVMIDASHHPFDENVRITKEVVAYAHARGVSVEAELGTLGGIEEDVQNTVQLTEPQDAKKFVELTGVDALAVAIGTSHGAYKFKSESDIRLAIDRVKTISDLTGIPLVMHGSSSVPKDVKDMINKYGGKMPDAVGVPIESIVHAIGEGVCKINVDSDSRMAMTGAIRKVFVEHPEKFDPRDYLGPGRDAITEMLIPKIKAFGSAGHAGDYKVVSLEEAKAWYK
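Giardia FBPA (40 nM reagent) was preincubated 10 min at RT with compound (up to 57.5 uM final), then substrate plus GAPDH/TPI/NAD/arsenate coupling system with diaphorase/resazurin was added; resorufin fluorescence (525/598 nm) was read after 20 min.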
Active calls of the source: *; ? = inconclusive; . = not tested or not shown; + = active, no number. Unless noted, calls come from the whole dose curve; as a rule, active = well fitted curve in the direction sought with a large enough effect; inconclusive = small, poorly fitted or top-dose-only effect, or another doubt; inactive = no such curve, though single readings can be large; an effect the other way counts as inactive or inconclusive. % is set by controls: 0 for no effect and ±100 for the full control effect.

SMILES	Sm TGR block	FMDV inh	HCMV antiviral	RE007 growth inh	Tb PYK inh	FBPA Giardia inh
Cc1cccc(OCC(=O)Nc2ccc3c(c2)nc(CN2CCCCC2)n3C)c1	9%	13µM*	?	3%	2%	-12%
Cc1nc(SCC(=O)Nc2nccs2)c(C#N)c(C)c1C	-7%	-25%	-69*	0%	2%	.
N=c1n(Cc2ccccc2)c2ccccc2n1Cc1ccccc1	2%	0%	?	6%	-12%	5%
Cc1ccc(NC(=S)/C(C#N)=C2/Nc3ccccc3S2)cc1	.	?	-79*	-15%	-1%	.
COc1cc(C2CC(=O)c3c([nH]c(C(=O)OCCOC(C)C)c3C)C2)cc(OC)c1OC (stereo unspecified)	-2%	11µM*	-63*	5%	3%	-1%
COc1ccc(NC(=O)CN(C)C(=O)c2cccc(S(=O)(=O)N3CCN(c4ccc(F)cc4)CC3)c2)cc1	.	?	-73*	-7%	5%	.
Cc1ccc2nc(-c3ccc(NC(=S)NC4CC(C)(C)NC(C)(C)C4)cc3)sc2c1	-27%	63%	-102*	-18%	5%	2%
CC1(C)CC2CC(C)(CN2C(=O)COC(=O)c2ccccc2C(F)(F)F)C1 (stereo unspecified)	-8%	-6%	+	-6%	0%	.
COc1ccc(OC)c(NC(=O)c2ccc3c(=O)n(CCc4ccccc4)c(=S)[nH]c3c2)c1	-1%	0.79µM*	?	3%	12%	7%
COc1cccc(C(=O)NCc2ccco2)c1	-34%	13%	14	-4%	-1%	-10%
COc1cccc(NC(=O)Cn2c(=O)n(-c3ccc(CC(=O)NCC4CCCO4)cc3)c(=O)c3ccccc32)c1 (stereo unspecified)	8%	-16%	19	.	-3%	.
O=S(=O)(c1ccc(Cl)c(NC(=S)N/N=C/c2ccc(O)cc2)c1)N1CCOCC1	-22%	?	-83*	3%	0%	-4%
COc1ccc(C(C)=O)cc1COC(=O)CNC(=O)c1ccccc1F	8.9µM*	?	38	-8%	0%	4%
CC(C)OC(=O)c1cc2c(OC[C@@H](O)CNC(C)(C)C)cccc2[nH]1	.	.	.	.	-12%	0%
N#Cc1cc2c(nc1S(=O)(=O)Cc1ccccc1)CCCC2	1%	12%	-63*	1%	-12%	-23%
Nc1ccc(C(=O)N/N=C\c2cc(N=Nc3cccc4ccccc34)ccc2O)cc1	-21%	15%	-102*	-3%	0%	4%
COCCN(CCOC)c1nc(C)nc2c1nc(-c1ccccc1)n2CCCN1CCCCC1C (stereo unspecified)	.	.	.	.	.	7%
COc1ccc(-n2c(SCC(=O)c3ccc(Cl)cc3)nc3c([nH]c4ccccc43)c2=O)cc1	7%	-21%	34	.	-8%	.
COc1ccc(C(=O)Nc2ccc(NC(=O)c3cccs3)cc2)cc1Cl	0%	8%	-76*	-19%	-28%	3%
COc1ccc(C(=O)N[C@H]2CC[C@@]34CCCN3C(=O)CCC[C@H]4[C@H]2Cc2ccccc2)cc1	.	.	-3	.	.	.
Cc1cc(C)cc(OCc2cc(=O)n3c4c(sc3n2)CCCC4)c1	3%	-13%	-2	.	1%	.
CC(CCC(=O)Nc1nncs1)C(=O)O (stereo unspecified)	7%	0%	72	10%	-1%	0%
COc1ccc(Nc2nc(N3CCCCC3)nc(N3CCCCC3)n2)c(OC)c1	0%	-23%	-16	-7%	-4%	4%
CSc1nc(N)nc(SCC(=O)Nc2ccc(Cl)cc2)c1C#N	-4%	?	-22	12%	-3%	-9%
O=C(C1=C[C@H](c2ccc3c(c2)OCO3)C[C@H](OCCCCO)O1)N1CCN(Cc2ccccc2)CC1	25µM*	-16%	1	2%	3%	-26%
SMILES	Sm TGR block	FMDV inh	HCMV antiviral	RE007 growth inh	Tb PYK inh	FBPA Giardia inh
CCOc1ccc2c(c1)c(=O)c(C(=O)c1ccc3c(c1)OCO3)cn2Cc1ccc(F)cc1	-8%	-16%	8	.	2%	.
COc1cc(/C=C/C(=O)c2ccc(NS(=O)(=O)c3ccc(C)cc3)cc2)ccc1OC(F)F	7%	?	-71*	-22%	-8%	12%
Cc1ccc(NC(=O)c2c(C)oc3ccc(O)c(CN4CCCCCC4)c23)c(C)c1	-3%	0%	-65*	.	-2%	.
O=S(=O)(CCc1ccncc1)C1Cc2cccc3cccc1c23 (stereo unspecified)	35µM*	-11%	31	-1%	-3%	-3%
COC(=O)c1ccc2c(c1)C(NC(C)=O)CCc1cc(OC)c(OC)c(OC)c1-2 (stereo unspecified)	.	-14%	-81*	0%	2%	.
CCCC1C2CN(C(C)C)CC=C2C(C#N)=C(N)C1(C#N)C#N (stereo unspecified)	18µM*	-2%	13	-18%	-10%	?
COc1ccc(NC(=O)C(C)(C)n2cc(NC(=O)c3ccc4ccccc4n3)cn2)cc1	.	.	67	.	.	.
Cc1ccccc1Cn1nc(C)c(NC(=O)c2cc3nc(-c4ccco4)cc(C(F)(F)F)n3n2)c1C	-23%	?	-5	8%	-4%	12%
CCOC1=C2[C@H](c3ccccc3Cl)N(S(=O)(=O)c3ccc(C)cc3)C[C@H]2C(C#N)(C#N)C(C#N)(C#N)C1	.	?	7	3%	?	.
COc1ccc(S(=O)(=O)Nc2ccc(Nc3ccccc3)cc2)cc1	.	7%	-70*	-7%	1%	.
COc1ccccc1CNc1ncnc2c1nc1n2CCCC1	4%	-16%	-14	.	0%	.
O=C(Nc1ccc2oc(-c3ccncc3)nc2c1)c1ccco1	35µM*	3%	77	-4%	-11%	-5%
COc1ccc(F)cc1S(=O)(=O)NCC(c1ccco1)S(=O)(=O)c1cccs1 (stereo unspecified)	0.1µM*	80%	-63*	.	-5%	.
CCCCNc1c(-c2cccc(SC3CCCCC3)c2)nc2ccc(Cl)cn12	-5%	-17%	-2	-6%	-6%	.
CCOCCc1nnc(NC(=O)C(=O)c2cc(C)n(-c3cccc(C)c3)c2C)s1	8%	-9%	0	.	2%	.
O=c1[nH][nH]c(=S)n1C1CCCCC1	-18%	7%	.	-1%	2.5µM*	20µM*
CC(C)CN(CC(C)C)c1ccc(C=C2C(=O)NC(=S)NC2=O)cc1[N+](=O)[O-]	1.1µM*	?	-13	-7%	-26%	?
